From PubChem BioAssay (EPA / NIEHS)
Results filed as inconclusive are left out. The source made the active and inactive calls. Rule for the calls, unless noted: active = hit-call score of the fitted dose curve at least 0.9, where 1 is the maximum; inconclusive = response in the unintended direction; inactive = score below 0.9. Where a SMILES comes first, the peptide text is derived from it. [ ]: non-standard residue; d: D form. pGlu = O=C1CC[C@@H](C(=O)O)N1; Thz = O=C(O)[C@@H]1CSCN1

Tests used:
[1] = TOX21_p53_BLA_p2_viability: Viability Assessment in the Tox21 HCT-116 p53 Agonism Beta-lactamase Assay, Phase 2 (AID 2283591);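 note: compound exposure lasted 16 h at 37 °C; actives lower the ATP signal meaning cytotoxicity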
Method in brief: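 HCT116 p53-bla cells, 4000/well, dosed after 5 h plating (217-fold dilution of DMSO stocks) and incubated 16 h at 37C. Viability taken as cellular ATP by CellTiter-Glo luminescence after 30 min RT; signal loss marks cytotoxicity.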

[2] = biological target: Cellular tumor antigen p53 (Homo sapiens) (UniProt P04637); assay: TOX21_p53_BLA_p2_ratio: Tox21 HCT-116 p53 Agonism Beta-lactamase Assay, Ratio, Phase 2 (AID 2283592)
Cellular tumor antigen p53 (Homo sapiens), sequence (P04637 whole entry, looked up): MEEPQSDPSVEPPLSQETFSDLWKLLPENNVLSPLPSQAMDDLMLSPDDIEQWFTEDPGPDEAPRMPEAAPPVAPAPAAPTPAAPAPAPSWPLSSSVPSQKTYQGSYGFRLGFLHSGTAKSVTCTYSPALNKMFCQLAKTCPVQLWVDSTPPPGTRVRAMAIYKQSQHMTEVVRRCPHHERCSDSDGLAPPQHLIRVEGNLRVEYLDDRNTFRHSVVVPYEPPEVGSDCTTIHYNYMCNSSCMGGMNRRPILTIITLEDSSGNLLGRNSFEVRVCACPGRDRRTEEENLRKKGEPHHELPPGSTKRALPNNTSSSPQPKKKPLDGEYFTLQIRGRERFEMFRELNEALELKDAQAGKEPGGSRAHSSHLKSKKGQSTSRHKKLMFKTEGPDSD
Method in brief: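 Human colon HCT116 cells with an inducible p53 beta-lactamase reporter are exposed to test chemicals for 16 h at 37C. Reporter induction is read as the 460/530 nm emission ratio after CCF4-AM loading, normalized to DMSO.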

[3] = TOX21_p53_BLA_p4_viability: Viability Assessment in the Tox21 HCT-116 p53 Agonism Beta-lactamase Assay, Phase 4 (AID 2283597);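 note: hits lower the luminescence signal meaning cytotoxicity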
Method in brief: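 Luminescent ATP readout (CellTiter-Glo, 30 min, room temperature) in the same wells as the p53 bla ratio. HCT116 cells were treated for 16 h at 37C with DMSO-dissolved compounds.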

[4] = TOX21_p53_BLA_p5_viability: Viability Assessment in the Tox21 HCT-116 p53 Agonism Beta-lactamase Assay, Phase 5 (AID 2283600)
Method in brief: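 Seeded cells (4000/well) settle 5 h before compound addition. Plates then incubate 16 h at 37C, receive FRET substrate for 2 h, and finally CellTiter-Glo, with luminescence measured after a 30 min room-temperature incubation.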

[5] = biological target: Cellular tumor antigen p53 (Homo sapiens) (UniProt P04637); assay: TOX21_p53_BLA_p4_ratio: Tox21 HCT-116 p53 Agonism Beta-lactamase Assay, Ratio, Phase 4 (AID 2283601)
Method in brief: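 HCT-116 p53 beta-lactamase reporter cells (4000/well) preincubated 5 h, then compound (217-fold dilution of DMSO stock) for 16 h at 37C. CCF4-AM substrate added 2 h at room temperature; 460/530 nm emission ratio fitted upward versus DMSO.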

[6] = biological target: Cellular tumor antigen p53 (Homo sapiens) (UniProt P04637); assay: TOX21_p53_BLA_p5_ratio: Tox21 HCT-116 p53 Agonism Beta-lactamase Assay, Ratio, Phase 5 (AID 2283599)
Method in brief: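 HCT-116 p53-bla cells (4000/well) plated 5 h, dosed with compound (217-fold DMSO dilution) for 16 h at 37 C; CCF4-AM substrate 2 h at room temperature. Activity is the 460/530 nm emission ratio (405 nm excitation), fitted in gain-of-signal direction versus DMSO.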

[7] = biological target: PGR (gene 5241) (UniProt P06401); assay: TOX21_PR_BLA_Followup_Agonist_ratio: Tox21 HEK293 Progesterone Receptor (PR) Agonism Beta-lactamase Follow-Up Assay, Ratio (AID 2283933)
PGR (gene 5241), sequence (P06401 whole entry, looked up): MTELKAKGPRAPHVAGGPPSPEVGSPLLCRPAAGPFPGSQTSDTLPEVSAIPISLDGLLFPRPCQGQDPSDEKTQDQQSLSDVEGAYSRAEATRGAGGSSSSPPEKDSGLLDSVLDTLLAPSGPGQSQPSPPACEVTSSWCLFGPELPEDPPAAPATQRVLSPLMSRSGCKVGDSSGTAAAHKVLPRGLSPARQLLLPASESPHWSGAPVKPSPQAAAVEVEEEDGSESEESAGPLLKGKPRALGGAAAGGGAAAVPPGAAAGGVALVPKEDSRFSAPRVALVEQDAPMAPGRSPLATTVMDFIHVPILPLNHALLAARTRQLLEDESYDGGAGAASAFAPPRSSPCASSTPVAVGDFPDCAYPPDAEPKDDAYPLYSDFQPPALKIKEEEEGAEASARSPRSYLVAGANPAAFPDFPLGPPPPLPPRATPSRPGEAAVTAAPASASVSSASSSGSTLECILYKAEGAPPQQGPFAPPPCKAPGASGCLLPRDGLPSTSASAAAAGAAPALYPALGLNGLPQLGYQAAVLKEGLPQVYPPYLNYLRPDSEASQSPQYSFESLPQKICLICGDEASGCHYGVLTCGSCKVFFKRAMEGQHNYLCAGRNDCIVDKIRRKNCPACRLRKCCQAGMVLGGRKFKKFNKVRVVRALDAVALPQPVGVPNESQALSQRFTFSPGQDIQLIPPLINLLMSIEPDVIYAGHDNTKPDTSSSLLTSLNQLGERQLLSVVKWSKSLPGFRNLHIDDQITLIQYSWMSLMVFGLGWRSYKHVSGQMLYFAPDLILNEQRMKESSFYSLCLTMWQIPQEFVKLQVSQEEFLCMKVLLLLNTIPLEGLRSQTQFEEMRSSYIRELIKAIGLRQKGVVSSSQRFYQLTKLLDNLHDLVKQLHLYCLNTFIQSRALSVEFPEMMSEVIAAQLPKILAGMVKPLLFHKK
Method in brief: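 HEK293T PR-UAS-bla, 2% CS-FBS; 6 hr preincubation, cpd/DMSO pinned, 16 hr 37C/5% CO2; LiveBLAzer B/G 2 hr RT; FRET ch2/ch1 ratio, agonist direction vs DMSO. Viability by CellTiter-Glo in same wells.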

[8] = biological target: PGR (gene 5241) (UniProt P06401); assay: TOX21_PR_BLA_Followup_Antagonist_ratio: Tox21 HEK293 Progesterone Receptor (PR) Antagonism Beta-lactamase Follow-Up Assay, Ratio (AID 2283934)
Method in brief: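 HEK293T PR-UAS-bla, 2% CS-FBS; 6 hr plating, then cpd + R5020 (1 nM final), 16 hr 37C/5% CO2. B/G FRET substrate 2 h RT. Ratio ch2/ch1 vs DMSO; CellTiter-Glo viability multiplexed, autofluorescence checked.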

[9] = TOX21_PR_BLA_Followup_Agonist_viability: Viability Assessment in the Tox21 HEK293 Progesterone Receptor (PR) Agonism Beta-lactamase Follow-Up Assay (AID 2283935);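 note: cells exposed to compound for 16 hr at 37 °C; signal loss means lower viability so actives are cytotoxic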
Method in brief: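 HEK293T PR-UAS-bla, 3,000 cells/well, 2% CS-FBS; 6 hr pre-incubation; cpd in DMSO, 16 hr 37C; LiveBLAzer 2 hr RT, then CellTiter-Glo 30 min RT, luminescence. Decrease = lost viability.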

[10] = TOX21_PR_BLA_Followup_Antagonist_viability: Viability Assessment in the Tox21 HEK293 Progesterone Receptor (PR) Antagonism Beta-lactamase Follow-Up Assay (AID 2283936);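 note: hits lower the luminescence signal meaning cytotoxicity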
Method in brief: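 PR-UAS-bla HEK293T cells (3,000/well, 2% charcoal-stripped FBS) given compound plus R5020 agonist, 16 h at 37C. CellTiter-Glo added after bla read, 30 min at room temperature; luminescence loss indicates cytotoxicity.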

[11] = biological target: PGR (gene 5241) (UniProt P06401); assay: TOX21_PR_LUC_Followup_Agonist: Tox21 HEK293 Progesterone Receptor (PR) Agonism Luciferase Follow-Up Assay (AID 2283937; active = hit-call score of the fitted dose curve at least 0.9, where 1 is the maximum; inactive = score below 0.9)
Method in brief: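 Cells: HEK293-PR-A-luc, 3,000/well, 10% charcoal-stripped FBS assay medium. Compound added after 5 h; 16 h, 37C, 0% CO2. ONE-Glo luciferase, luminescence. Positive fit vs DMSO.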

[12] = TOX21_PR_LUC_Followup_Antagonist_viability: Viability Assessment in the Tox21 HEK293 Progesterone Receptor (PR) Antagonism Luciferase Follow-Up Assay (AID 2283940)
Method in brief: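 Multiplexed viability counter-screen: after 5 days in charcoal-stripped-FBS medium, HEK293-PR-A-luc cells are plated, pinned with DMSO-dissolved compounds for 16 h at 37C, and ATP content is quantified luminescently via CellTiter-Glo.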

[13] = TOX21_PR_LUC_Followup_Agonist_viability: Viability Assessment in the Tox21 HEK293 Progesterone Receptor (PR) Agonism Luciferase Follow-Up Assay (AID 2283941);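 note: loss of signal means cytotoxicity so actives lower viability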
Method in brief: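 Cells were kept 5 days in charcoal-stripped serum medium before plating HEK293-PR-A-luc at 3,000 cells/well. After 5 h they received DMSO-dissolved compound and incubated 16 h at 37C. Viability was taken from CellTiter-Glo ATP luminescence.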

[14] = CCTE_Harrill_HTTr_Viability_MCF7: CCTE's 6-hour Cell Viability Assessment for the High-Throughput Transcriptomics (HTTr) Platform, in MCF-7 cells cultured in DMEM + 10% fetal bovine serum, Harrill Lab (AID 2284010; active = hit-call score of the fitted dose curve at least 0.9, where 1 is the maximum; inactive = score below 0.9)
Method in brief: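 Cells were dosed with chemicals in an eight-point dilution series, imaged 6 hours later for propidium iodide uptake, and the endpoint was analyzed by bidirectional fitting against DMSO as negative control.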

[15] = CCTE_Harrill_HTTr_Apoptosis_MCF7: CCTE's 6-hour Apoptosis Assessment for the High-Throughput Transcriptomics (HTTr) Platform, in MCF-7 cells cultured in DMEM + 10% fetal bovine serum, Harrill Lab (AID 2284011; active = hit-call score of the fitted dose curve at least 0.9, where 1 is the maximum; inactive = score below 0.9)
Method in brief: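 Apoptosis in MCF-7 cells grown in DMEM with 10% fetal bovine serum was scored after a six hour exposure by high content imaging of caspase-3/7 activation (CellEvent Caspase 3/7 Green), with DMSO serving as negative control and baseline.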

Measured: AC50

CCCC(C)CC (stereo not drawn)
inactive: [1] | [2] | [3] | [4]

CCCc1ncc(C[n+]2ccccc2C)c(N)n1
inactive: [1] | [2] | [3] | [4] | [5]

CCCCCOC(=O)Nc1nc(=O)n([C@@H]2O[C@H](C)[C@@H](O)[C@H]2O)cc1F
inactive: [1] | [2] | [3] | [6] | [4] | [5]

C=CC(=O)OCCCCCCCC
inactive: [1] | [2] | [3] | [4]

CC1(C)S[C@@H]2[C@H](N=CN3CCCCCC3)C(=O)N2[C@H]1C(=O)O
inactive: [1] | [2] | [3] | [4] | [5]

C[C@@H]1CC[C@H]2C(C)(C)[C@H]3C[C@@]12CC[C@@]3(C)O
inactive: [1] | [2] | [3] | [4] | [5]

CN1CCCN=C1COC(=O)C(O)(c1ccccc1)C1CCCCC1 (stereo not drawn)
inactive: [1] | [2] | [3] | [6] | [5]

CO/N=C(/C(=O)N[C@@H]1C(=O)N2C(C(=O)OCOC(=O)C(C)(C)C)=C(C)CS[C@H]12)c1csc(N)n1
inactive: [1] | [2] | [3] | [4]

CC1(C)[C@@H]2CC[C@]3(C2)[C@@H]1C(=O)CCC3(C)C
inactive: [1] | [2] | [3] | [4] | [5]

Nc1ccccn1
inactive: [1] | [2] | [3] | [6] | [4] | [5]

CCC(=O)Nc1cccc(N)c1
inactive: [1] | [2] | [3] | [4]

CCOC(=O)[C@H](CCc1ccccc1)N[C@H]1CCCN2CCC[C@@H](C(=O)O)N2C1=O
inactive: [1] | [2] | [3] | [6] | [5]

CCCCCCCC/C=C\CCCCCCCCN
inactive: [1] | [2] | [3] | [6] | [5]

CCNc1cc(O)ccc1C
inactive: [1] | [2] | [3] | [4] | [5]

O=C1N(c2ccccc2)c2ccccc2C1(Cc1ccncc1)Cc1ccncc1
inactive: [1] | [2] | [3] | [6] | [5]

O=C(O)c1cccc(O)c1
inactive: [1] | [2] | [3] | [6] | [5]

C[C@@H]1O[C@@H](O[C@@H]2[C@@H](O)[C@H](OCCc3ccc(O)c(O)c3)O[C@H](CO[C@@H]3O[C@H](CO)[C@@H](O)[C@H](O)[C@H]3O)[C@H]2OC(=O)/C=C/c2ccc(O)c(O)c2)[C@H](O)[C@H](O)[C@H]1O
inactive: [1] | [2] | [3] | [4]

CCOc1cc(OCC)c(C(=O)CCC(=O)O)cc1OCC
inactive: [1] | [2] | [3] | [4] | [5]

CC1(N)CCC(C(C)(C)N)CC1 (stereo not drawn)
inactive: [1] | [2] | [6] | [4]

CCNc1nc(NC(C)CC)nc(OC)n1 (stereo not drawn)
inactive: [1] | [2] | [6] | [5]
active: [4] 0.12 nM

CCC(C)(C)C
inactive: [1] | [2] | [3] | [5]

N[C@H](C(=O)O)c1ccc(O)cc1
inactive: [1] | [2] | [6] | [4] | [5]

Cc1cc(C(=O)NCCc2ccc(S(=O)(=O)NC(=O)NN3CCCCCC3)cc2)no1
inactive: [1] | [2] | [3] | [5]

CCc1ccc(C)cc1
inactive: [1] | [2] | [4]

CC(=O)OCC(=O)[C@@]1(O)CC[C@H]2[C@@H]3CCC4=CC(=O)C=C[C@]4(C)[C@@]3(F)[C@@H](O)C[C@@]21C
active: [7] 16900 nM | [11] 123 nM
not listed: [6] | [14] | [15]
inactive: all other assays above

CC(=O)[C@H]1CC[C@H]2[C@@H]3C[C@H](C)C4=CC(=O)CC[C@]4(C)[C@H]3[C@@H](O)C[C@]12C
inactive: [1] | [2] | [6]

O=c1[nH]c(=O)c2ccccc2o1
inactive: [1] | [2] | [6]

N#CCc1ccccc1[N+](=O)[O-]
inactive: [1] | [2] | [6] | [4] | [5]

C[C@@H]1C\C=C/C=C/C=C/C=C/[C@H](O[C@@H]2O[C@H](C)[C@@H](O)[C@H](N)[C@@H]2O)C[C@@H]2O[C@](O)(C[C@@H](O)C[C@@H]3O[C@@H]3/C=C\C(=O)O1)C[C@H](O)[C@H]2C(=O)O
inactive: [1] | [2] | [6]

C=CCCCCCCCCCCCCCCCC
inactive: [1] | [2] | [3] | [5]

CN1CCN(C(=O)C2CCCCC2)CC1
inactive: [1] | [2] | [4]

CCCCCCCCCC(=O)N(C)C
inactive: [1] | [2] | [6] | [4]

O=C1c2ccccc2S(=O)(=O)N1CCCCN1CCN(c2ncccn2)CC1
inactive: [1] | [2] | [4]

CN(C)CCc1c[nH]c2ccc(C[C@H]3COC(=O)N3)cc12
inactive: [1] | [2] | [6] | [4] | [5]

CC(O)c1ccccc1 (stereo not drawn)
inactive: [1] | [2] | [3] | [5]

CCOC(=N)CC(=O)OCC
inactive: [1] | [2] | [3] | [14] | [15]

CCCCCCN
inactive: [1] | [2] | [6] | [4]

O=C1CC[C@@H](C(=O)N2CSC[C@H]2C(=O)O)N1 ([pGlu]-[Thz]-OH)
inactive: [1] | [2] | [6]
